Measured values published in PubChem BioAssay AID493168 (National Center for Advancing Translational Sciences (NCATS), 2011).
Inconclusive results are not listed. The source made the active and inactive calls. Calls come from the whole dose curve; as a rule, active = well fitted inhibition curve with a large enough effect; inconclusive = small, poorly fitted or top-dose-only effect, or effect the other way; inactive = flat fitted curve, though single readings scatter.

Target: Ubiquitin carboxyl-terminal hydrolase 2 (Homo sapiens) (UniProt O75604)
Experiment: Confirmation Assay for Inhibitors of Ubiquitin-specific Protease USP2a Using CHOP2 as the Reporter; note: nearly all actives have a fitted effect of over 55% in size;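 for activity change, negative = inhibition: plate controls were DMSO wells for no effect and full inhibition by NEM control for full effect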
Details: USP2 core, Ub-CHOP2 coupled reporter fluorescence; series mostly up to 38.3 µM; activity change, negative = inhibition: at the top concentration
Procedure, shortened: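 Ub-CHOP2 cleavage coupled to reporter activation was read by fluorescence after 60 min at RT, with 25 nM final Ub-CHOP2 and substrate. Enzyme (10 nM final USP2 core) first sat 30 min with compound; data were normalized to NEM and fitted to concentration-response curves.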
Potency is the fitted concentration of half-maximal effect.

Sequence of Ubiquitin carboxyl-terminal hydrolase 2 (Homo sapiens) (O75604 whole entry, looked up): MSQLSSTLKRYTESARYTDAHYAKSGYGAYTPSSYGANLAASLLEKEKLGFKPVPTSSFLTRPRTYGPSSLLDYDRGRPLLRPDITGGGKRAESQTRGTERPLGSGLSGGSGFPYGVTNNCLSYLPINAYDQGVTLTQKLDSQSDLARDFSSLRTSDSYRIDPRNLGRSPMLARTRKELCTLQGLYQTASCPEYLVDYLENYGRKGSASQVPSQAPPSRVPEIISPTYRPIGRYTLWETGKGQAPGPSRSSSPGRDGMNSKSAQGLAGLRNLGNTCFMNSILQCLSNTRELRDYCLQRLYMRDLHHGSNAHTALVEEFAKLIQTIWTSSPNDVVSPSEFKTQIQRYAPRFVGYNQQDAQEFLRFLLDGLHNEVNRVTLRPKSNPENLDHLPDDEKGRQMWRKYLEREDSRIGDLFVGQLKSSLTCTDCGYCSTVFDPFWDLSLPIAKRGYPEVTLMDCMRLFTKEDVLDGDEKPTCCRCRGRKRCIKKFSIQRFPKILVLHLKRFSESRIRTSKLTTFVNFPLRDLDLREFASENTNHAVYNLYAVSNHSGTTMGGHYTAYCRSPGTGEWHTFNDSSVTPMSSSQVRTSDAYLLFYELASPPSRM

| SMILES | Potency | activity change, negative = inhibition |
| --- | --- | --- |
| O=c1[nH]c(=S)[nH]c2c1C(c1ccc(Br)cc1)c1c([nH]c(=S)[nH]c1=O)O2 | 9.27 µM (active) | – |
| CC(=O)c1ccc(NC(=O)CC(NCCC2=CCCCC2)C(=O)O)cc1 (configuration not stated) | – | -0.641% (inactive) |
| CC1(C(=O)O)Sc2[nH]c(=O)sc2C2c3ccccc3OC(=O)C21 (configuration not stated) | – | -1.68% (inactive) |
| O=C(Nc1nc(-c2ccco2)c(-c2ccco2)s1)C1CC(=O)N(c2ccc3c(c2)OCCO3)C1 (configuration not stated) | 10.4 µM (active) | – |
| COc1ccc(NC(=O)c2cc(-c3ccco3)nc3ccccc23)cc1S(=O)(=O)N1CCOCC1 | 18.5 µM (active) | – |
| COc1ccc(CCNC(=O)Cc2cc(=O)[nH]c(=O)[nH]2)cc1OC | – | 1.29% (inactive) |
| CCCOc1ccc(-c2nc(C#N)c(N3CCN(CC)CC3)o2)cc1 | – | 2.02% (inactive) |
| COc1ccc(OCC(=O)NCCNC(=O)c2cccnc2)cc1 | – | 1.94% (inactive) |
| Cc1ccc2[nH]c3c(c2c1)CN(C(=O)CN1CCSCC1)CC3 | – | 4.78% (inactive) |
| O=C(Nc1cccc(Cl)c1)Nc1nnc(CC2=CCCCC2)s1 | – | 1.35% (inactive) |
| COc1ccc(O)c(-c2cc(-c3ccc(F)cc3)n[nH]2)c1 | – | -4.2% (inactive) |
| Cc1c(NC(=O)C2CCCN(S(=O)(=O)c3cnc[nH]3)C2)c(=O)n(-c2ccccc2)n1C (configuration not stated) | – | 4.21% (inactive) |
| CC(C)(C)[C@H]1COC(=O)[C@@H](Cc2ccc(F)cc2)C/C=C\C[C@@H](CC(=O)N[C@H](CO)Cc2ccccc2)C(=O)N1 | – | 2.33% (inactive) |
| O=C(O)c1cccc(S(=O)(=O)NNc2ccccc2C(F)(F)F)c1 | – | 1.51% (inactive) |
| C=CC[C@H](CC(=O)N[C@H](CO)Cc1ccccc1)C(=O)N[C@H](COC(=O)[C@@H](CC=C)CC(=O)OC(C)(C)C)Cc1c[nH]c2ccccc12 | – | -0.7% (inactive) |
| O=C(CSCCO)Nc1cccc2ccccc12 | – | -2.29% (inactive) |
| CC1=CC(C)(C)N(C(=O)c2ccccc2)c2ccccc21 | – | -0.389% (inactive) |
| O=C(O)c1cccc(-n2cccc2/C=C2/NC(=O)N(c3ccc(Cl)cc3)C2=O)c1 | 9.27 µM (active) | – |
| N#Cc1cccc(C(=O)N(CCc2ccccc2)Cc2cccs2)c1 | – | -0.668% (inactive) |
| O=S(=O)(NC1CCSc2ccccc21)c1ccccc1 (configuration not stated) | – | -6.24% (inactive) |
| C#CCOCCOCCOCCNc1nc(N2CCN(C(=O)CCCCCCCCCCNC(=O)[C@H](CCCCN)n3cc(CCO)nn3)CC2)nc(N2CCN(C(=O)CCCCCCCCCCNC(=O)[C@H](CCCCN)n3cc(C[C@@H](C)CC)nn3)CC2)n1 | 8.26 µM (active) | – |
| Cc1cnc(N)c2c(=O)oc3ccccc3c12 | – | 5.48% (inactive) |
| CCn1c(COc2ccccc2)nnc1SCC(=O)CC(=O)Nc1ccccc1OC | – | -1.21% (inactive) |
| O=C1NCC(CN(c2ccccc2)c2ccccc2)O1 (configuration not stated) | – | 1.34% (inactive) |
| C#CCOCCOCCOCCNc1nc(N2CCN(C(=O)CCCCCCCCCCNC(=O)[C@H]([C@@H](C)CC)n3cc(CCCCCN)nn3)CC2)nc(N2CCN(C(=O)CCCCCCCCCCNC(=O)[C@H]([C@@H](C)CC)n3cc(CCCCN=C(N)N)nn3)CC2)n1 | 6.56 µM (active) | – |
| Cn1c(=O)c(C(=O)Nc2ccccc2S(N)(=O)=O)c(O)c2ccccc21 | 14.7 µM (active) | – |
| Cn1c(=O)c(C(=O)Nc2ncccc2O)c(O)c2ccccc21 | – | -17.2% (inactive) |
